Assay outcomes (PubChem BioAssay)
Pf growth 96h – P. falciparum growth inhibition at 96 hours; P. falciparum luciferase reporter growth, 96 h; Potency, µM (highest dose often 28.7 µM), inactives show top-dose activity change, negative = inhibition, hits mostly inhibitors; hit rate 6.9% among 320,000; AID 504834; further: potency means the concentration at half of the fitted maximal effect; on the % scale 0 is the no-effect control and ±100 the full control effect
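Two parasite generations (96 h, 37 C, 5% CO2) of compound exposure in infected erythrocytes (0.05% parasitemia, 2% hematocrit). Luciferase-reporter P. falciparum; decreased luminescence indicates inhibited growth, aimed at apicoplast-acting delayed death.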
Cycloheximide cs – affects cycloheximide protein synthesis inhibition readout, counter-screen | cell reporter, cycloheximide protein synthesis inhibition counterscreen | max response, % | hit rate 12% among 300,000 | AID 2314; in the data active means max response mostly above about 13%, no sharp cut-off; inactive means mostly below about 14%; further: read at 38.3 µM for the half of the compounds with a filed dose; 0% is about no effect
Shiga toxin inh – blocks Shiga toxin action in Vero cells; Vero cells, Shiga toxin protein synthesis inhibition reporter; inhibition, % at 38.7 µM; hit rate 9.2% among 290,000; in the data active means inhibition mostly above about 28%, no sharp cut-off; inactive means mostly below about 43%; further: 0% is about no effect
Giardia FBPA inh – inhibitors of Giardia lamblia fructose-1,6-bisphosphate aldolase; A8B2U2; purified Giardia FBPA; Potency, µM (series often up to 59.6 µM), for inactives: at the top dose activity, negative = inhibition, hits mostly inhibitors; hit rate 0.71% among 290,000; AID 2451; further: potency means the concentration at half of the fitted maximal effect; on the % scale 0 is the no-effect control and ±100 the full control effect; nearly all actives have a fitted effect of over 55% in size
Target sequence (A8B2U2 whole entry, looked up): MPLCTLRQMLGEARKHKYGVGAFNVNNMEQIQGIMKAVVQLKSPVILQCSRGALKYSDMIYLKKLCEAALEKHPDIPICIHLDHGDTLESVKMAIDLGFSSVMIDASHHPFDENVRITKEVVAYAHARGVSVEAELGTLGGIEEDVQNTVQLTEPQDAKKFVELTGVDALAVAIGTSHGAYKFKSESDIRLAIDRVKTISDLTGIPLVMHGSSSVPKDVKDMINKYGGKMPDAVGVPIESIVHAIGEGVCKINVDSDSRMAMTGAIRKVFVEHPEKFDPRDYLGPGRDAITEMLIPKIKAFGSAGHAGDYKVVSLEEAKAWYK
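40 nM FBPA preincubated 10 min at RT with compound (up to 57.5 uM final), then substrate plus GAPDH/TPI/NAD/arsenate coupling and diaphorase/resazurin added. Fluorescence read after 20 min at RT, 525/598 nm.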
Pf growth 48h – P. falciparum growth inhibition at 48 hours (one generation). P. falciparum luciferase growth in erythrocytes, 48 h. Potency, µM (series often up to 28.7 µM), for inactives: at the top dose activity change, negative = inhibition, actives largely listed as inhibitors. hit rate 5.9% among 310,000. AID 504832; further: potency means the concentration at half of the fitted maximal effect; on the % scale 0 is the no-effect control and ±100 the full control effect
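Compounds are pin-transferred into medium, infected erythrocytes (2% hematocrit, 0.1% parasitemia final) are added, and plates sit one parasite generation at 37 C in 5% CO2. Detection reagent is then added and luminescence measured.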
NS1 function inh – influenza NS1 inhibition; hit rate 0.4% among 270,000; Potency, µM (top dose mostly 46.1 µM), for inactives: top-dose activity, positive = more growth; AID 2326; calls by dose curve; further: potency means the concentration at half of the fitted maximal effect; actives are rising curves; nearly all actives have a fitted effect of over 50% in size
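OD600 was taken as the measure of yeast growth restored by compound in an NS1-expressing S. cerevisiae strain. Cells had been washed out of glucose medium and diluted 1:100 into galactose -URA medium, pH 6.0.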
* = called active by the depositor; i = inactive; ? = inconclusive; . = no result shown. Most compounds without a hit are left out; they make up all but 21% or so of the library. Unless noted, the call rests on the fitted dose curve; in most records, active means well fitted curve in the direction sought with a large enough effect; inconclusive means small, poorly fitted or top-dose-only effect, or another doubt; inactive means no such curve, though single readings can be large; an effect the other way counts as inactive or inconclusive.

SMILES	Pf growth 96h	Cycloheximide cs	Shiga toxin inh	Giardia FBPA inh	Pf growth 48h	NS1 function inh
O=C1CCCc2nc3c(cc21)C(O)Oc1c-3ccc2ccccc12 (stereo unspecified)	i	49*	65*	3%	180%	.
Cc1onc(-c2ccccc2Cl)c1C(=O)NC1CCS(=O)(=O)C1 (stereo unspecified)	12µM*	-5	18	8%	.	7%
COc1ncc2ncc(=O)n(CCc3ccccc3)c2n1	.	.	.	1%	.	.
O=C(COC(=O)CCc1nc2ccccc2c(=O)[nH]1)NC1CCS(=O)(=O)C1 (stereo unspecified)	34%	34*	26	1%	33%	.
COc1ccc(C2CC(c3c(-c4ccccc4)c4cc(Cl)ccc4[nH]c3=O)=NN2C(=O)CCC(=O)O)cc1 (stereo unspecified)	13%	-1	-5	9%	?	18%
CCCC(=O)NC(c1ccc(N(C)C)cc1)c1ccc2cccnc2c1O (stereo unspecified)	-22%	6	9	?	6.6µM*	-99%
COc1ccc(/C=C(\NC(=O)c2ccco2)C(=O)N2CCCCC2)cc1	3%	-6	-2	4%	3%	-7%
CCOc1ccccc1C(=O)Nc1ccc2nc(N3CCN(c4ncccn4)CC3)cc(C)c2c1	.	.	.	.	.	-55%
COc1ccc(N2C(=O)c3ccccc3S2(=O)=O)cc1	46%	8	24	3%	2.9µM*	-10%
COc1ccc(C2CC(c3ccccc3)=NN2c2ccc(Cl)c(C(=O)O)c2)cc1 (stereo unspecified)	?	26*	45*	2%	-1%	10%
O=C(Cn1nc(CNc2ccc(Cl)cc2)[n+]2c1CCCCC2)c1ccccc1	?	2	-3	5%	0.93µM*	3%
Cc1cccc(NC(=O)CN2CCSc3ccccc32)c1	46%	34*	49*	-8%	20%	.
COc1ccccc1CNC(=O)CCNC(=O)C1CCN(S(=O)(=O)c2ccccc2)CC1	17%	0	-4	12%	?	6%
COCCCNC(=S)NCCNc1nc2c(C)c(C)ccc2cc1C#N	18%	-2	-14	-8%	?	6%
COc1ccc(C(=O)Nc2nccs2)cc1OC	.	28*	116	0%	98%	-11%
O=C(NCCCN1CCCCC1)C1CCN(S(=O)(=O)N2CCC3(CC2)OCCO3)CC1	?	-3	1	5%	35%	?
CC(C)C(=O)Nc1cccc(-c2csc(-c3ccccc3)n2)c1	?	32*	33*	1%	?	-9%
CC(C)NC(=S)N1CCC(Cc2ccccc2)CC1	15%	9	-17	0%	-6%	.
O=C(Nc1cccnc1)OC1CCCC1	30%	22*	40	8%	60%	.
Cc1c(C(=O)Nc2ccccn2)sc2nc3n(c(=O)c12)CCC3	244%	43*	77*	.	199%	-5%
COc1ccc2c(c1)S/C(=C\C(=O)c1ccncc1)N2C	23%	47*	110*	-11%	80%	-137%
COc1ccc(-n2cc3ccc([N+](=O)[O-])cc3n2)cc1	0%	37*	115*	-6%	161%	-3%
O=C(NN1C(=O)/C(=C/C=C/c2ccccc2)SC1=S)c1ccncc1	0%	26	21	-26%	23%	.
O=c1c2ccccc2nc(-c2ccccc2)n1Cc1ccco1	?	-6	2	12%	-16%	-9%
COc1ccc(CN2CCNC(=O)C2CC(=O)NCC2CCOCC2)cc1C (stereo unspecified)	6%	-2	-4	-18%	0%	1%
SMILES	Pf growth 96h	Cycloheximide cs	Shiga toxin inh	Giardia FBPA inh	Pf growth 48h	NS1 function inh
Cc1ccc(NC(=O)C(C)OC(=O)CCC2CCCCC2)cc1 (stereo unspecified)	27%	.	.	.	45%	.
CCOc1ccccc1CN1C(=O)NC(C)(c2ccccc2)C1=O (stereo unspecified)	9.3µM*	-4	50	-3%	0%	9%
COc1ccc(-c2nnc3ccc(SCC(=O)N4CCOCC4)nn23)cc1	34%	0	19	0%	24%	?
Cc1ccc(Cn2cc(C(=O)c3ccc(F)cc3)c(=O)c3cc4c(cc32)OCCO4)cc1	12µM*	-3	0	-1%	-25%	3%
CCOC(=O)CSc1nc2ccccc2n1CC(=O)N(C(C)C)C(C)C	?	-4	-12	4%	4%	2%
Cn1cc(SCC(=O)NCC2CCCO2)c2ccccc21 (stereo unspecified)	33%	-1	-6	0%	31%	0%
COc1ccc(OC)c(NC(=S)N2CCC(C(O)(c3ccccc3)c3ccccc3)CC2)c1	?	5	15	0%	9.3µM*	?
COc1cc(CN2CCN(Cc3c[nH]c4ccccc34)CC2CCO)cc(OC)c1 (stereo unspecified)	10µM*	-1	-15	-7%	-21%	25%
CC1Cc2ccccc2N1Cc1nc2cc(Cl)ccc2c(=O)[nH]1 (stereo unspecified)	?	-3	-6	-3%	.	11%
